Laboratory results published in the supplement of paper PMC10849652.
About 8,800 targets were measured; listed, in parts, are those with a hit and a random draw of the rest. About 0.5% of all pairs of compound and target were hits.

Experiments:
Experiment in all cases: log2 fold change, soluble protein after heating vs DMSO (PISA); higher = thermal stabilisation; K562 lysate, 10 uM; active = over 0.2 and 3.5 SD of the protein, either way, in both replicates (recomputed)
[1] = compound: NCC(=O)Nc1ccc(-n2nc(C(F)(F)F)cc2-c2ccc3c(ccc4ccccc43)c2)cc1
Procedure, shortened: (§1)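 To prepare the extract, K562 pellets were dounce-homogenised in PBS pH 7.4 with 1 mM MgCl2, giving crude material at 1 mg/mL protein. This was treated with 10 μM compound for 30 min, then heated in aliquots for 3 min over 48°C-58°C before pooling and addition of NP-40 to 0.5% at 4°C. Centrifugation at 21,000xg for 90 min left soluble protein in the supernatant, which TMTpro 16plex LC-MS/MS quantified with equalised channel sums. Results are log-two fold changes in thermal stability compared with solvent controls, from duplicates.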

vorinostat = compound: O=C(CCCCCCC(=O)Nc1ccccc1)NO [vorinostat]
Procedure, shortened: as §1

silmitasertib = compound: O=C(O)c1ccc2c(c1)nc(Nc1cccc(Cl)c1)c1ccncc12 [silmitasertib]
Procedure, shortened: as §1

[2] = compound: O=C1NC(=O)C(c2cnc3ccccn23)=C1c1cn2c3c(cc(F)cc13)CN(C(=O)N1CCCCC1)CC2
Procedure, shortened: as §1

entospletinib = compound: c1cn2cc(-c3ccc4cn[nH]c4c3)nc(Nc3ccc(N4CCOCC4)cc3)c2n1 [entospletinib]
Procedure, shortened: as §1

Measured: log2 fold change

RDH11 (UniProt Q8TC12)
Sequence of UniProt Q8TC12 (Q8TC12 whole entry, looked up): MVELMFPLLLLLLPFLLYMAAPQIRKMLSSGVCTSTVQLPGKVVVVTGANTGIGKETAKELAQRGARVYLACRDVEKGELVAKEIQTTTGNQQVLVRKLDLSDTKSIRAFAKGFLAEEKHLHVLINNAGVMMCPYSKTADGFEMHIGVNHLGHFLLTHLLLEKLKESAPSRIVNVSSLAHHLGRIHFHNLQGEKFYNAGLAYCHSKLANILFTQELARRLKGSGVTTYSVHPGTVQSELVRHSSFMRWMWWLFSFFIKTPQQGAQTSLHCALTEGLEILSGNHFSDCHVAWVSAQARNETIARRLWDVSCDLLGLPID
inactive: [1] 0.008 | vorinostat 0.038 | silmitasertib 0.022 | [2] -0.047 | entospletinib 0.014

RAE1 (UniProt P78406)
Sequence of UniProt P78406 (P78406 whole entry, looked up): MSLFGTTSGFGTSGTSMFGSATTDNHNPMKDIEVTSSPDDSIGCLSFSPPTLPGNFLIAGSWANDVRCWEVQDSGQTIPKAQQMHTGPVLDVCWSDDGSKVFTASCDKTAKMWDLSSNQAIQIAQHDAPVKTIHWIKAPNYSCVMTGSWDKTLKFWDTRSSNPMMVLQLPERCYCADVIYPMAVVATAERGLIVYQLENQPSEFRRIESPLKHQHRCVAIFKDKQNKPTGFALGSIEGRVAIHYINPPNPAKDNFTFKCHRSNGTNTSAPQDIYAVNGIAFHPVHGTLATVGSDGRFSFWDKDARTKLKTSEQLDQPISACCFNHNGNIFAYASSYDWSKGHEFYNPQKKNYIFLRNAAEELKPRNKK
inactive: [1] 0.007 | vorinostat -0.126 | silmitasertib -0.022 | [2] -0.062 | entospletinib -0.024

RIOK1 (UniProt Q9BRS2)
Sequence of UniProt Q9BRS2 (Q9BRS2 whole entry, looked up): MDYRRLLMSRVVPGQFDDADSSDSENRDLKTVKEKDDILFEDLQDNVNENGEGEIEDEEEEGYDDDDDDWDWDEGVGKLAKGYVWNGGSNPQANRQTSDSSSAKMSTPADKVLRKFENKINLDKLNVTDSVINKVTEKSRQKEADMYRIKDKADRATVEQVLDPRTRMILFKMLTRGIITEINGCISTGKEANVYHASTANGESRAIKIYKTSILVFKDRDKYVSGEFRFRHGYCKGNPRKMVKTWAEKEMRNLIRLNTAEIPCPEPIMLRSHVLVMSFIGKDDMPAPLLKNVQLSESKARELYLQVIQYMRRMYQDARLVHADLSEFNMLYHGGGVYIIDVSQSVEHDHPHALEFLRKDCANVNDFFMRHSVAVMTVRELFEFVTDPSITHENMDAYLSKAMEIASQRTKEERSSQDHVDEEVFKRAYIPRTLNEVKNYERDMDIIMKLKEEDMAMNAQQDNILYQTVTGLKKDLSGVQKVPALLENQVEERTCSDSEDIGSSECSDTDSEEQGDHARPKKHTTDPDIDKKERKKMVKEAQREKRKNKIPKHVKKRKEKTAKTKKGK
inactive: [1] 0.016 | vorinostat -0.035 | [2] -0.02 | entospletinib 0.029
active: silmitasertib 0.358

RPS18 (UniProt P62269)
inactive: [1] 0.033 | vorinostat 0.081 | silmitasertib 0.019 | [2] 0.007 | entospletinib -0.02

RBBP7 (UniProt Q16576)
Sequence of UniProt Q16576 (Q16576 whole entry, looked up): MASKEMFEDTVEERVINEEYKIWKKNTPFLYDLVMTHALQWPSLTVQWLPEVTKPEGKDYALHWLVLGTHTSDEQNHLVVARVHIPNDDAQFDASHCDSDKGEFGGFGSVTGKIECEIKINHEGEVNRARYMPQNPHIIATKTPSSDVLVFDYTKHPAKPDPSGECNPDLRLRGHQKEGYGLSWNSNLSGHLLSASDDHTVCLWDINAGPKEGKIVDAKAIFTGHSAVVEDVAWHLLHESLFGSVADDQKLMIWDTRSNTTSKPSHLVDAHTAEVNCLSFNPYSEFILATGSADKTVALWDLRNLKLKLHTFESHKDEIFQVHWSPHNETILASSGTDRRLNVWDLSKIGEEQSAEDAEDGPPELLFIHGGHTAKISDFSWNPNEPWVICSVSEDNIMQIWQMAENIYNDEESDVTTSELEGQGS
inactive: [1] -0.005 | vorinostat -0.091 | silmitasertib 0.033 | [2] -0.167 | entospletinib 0

RCOR3 isoform 3 (UniProt Q9P2K3)
inactive: [1] -0.044 | vorinostat -0.206 | silmitasertib -0.002 | [2] -0.01 | entospletinib 0.034

RDH14 (UniProt Q9HBH5)
Sequence of UniProt Q9HBH5 (Q9HBH5 whole entry, looked up): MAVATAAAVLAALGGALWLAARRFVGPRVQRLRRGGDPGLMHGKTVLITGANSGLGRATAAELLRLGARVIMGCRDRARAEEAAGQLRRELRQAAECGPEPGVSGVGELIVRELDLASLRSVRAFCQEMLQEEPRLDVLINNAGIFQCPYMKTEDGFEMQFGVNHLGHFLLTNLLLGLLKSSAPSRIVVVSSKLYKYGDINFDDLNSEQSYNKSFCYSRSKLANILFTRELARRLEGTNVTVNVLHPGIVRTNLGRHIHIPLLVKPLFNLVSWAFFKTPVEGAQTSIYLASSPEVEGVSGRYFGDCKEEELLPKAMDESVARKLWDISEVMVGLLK
inactive: [1] -0.072 | silmitasertib 0.044 | [2] 0.004 | entospletinib 0.026
active: vorinostat -0.318

RFC4 (UniProt P35249)
Sequence of UniProt P35249 (P35249 whole entry, looked up): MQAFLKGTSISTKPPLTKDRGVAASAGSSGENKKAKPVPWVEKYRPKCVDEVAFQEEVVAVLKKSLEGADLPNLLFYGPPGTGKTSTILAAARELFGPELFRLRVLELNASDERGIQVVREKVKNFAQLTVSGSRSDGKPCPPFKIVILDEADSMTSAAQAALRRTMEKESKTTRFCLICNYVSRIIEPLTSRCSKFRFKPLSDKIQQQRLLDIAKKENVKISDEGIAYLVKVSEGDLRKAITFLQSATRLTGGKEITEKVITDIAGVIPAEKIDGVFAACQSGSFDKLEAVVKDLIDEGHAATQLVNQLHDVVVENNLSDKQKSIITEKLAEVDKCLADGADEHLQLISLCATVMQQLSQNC
active: vorinostat -0.423
inactive: [1] 0.013 | silmitasertib 0.033 | [2] 0.008 | entospletinib 0.006

RARS (UniProt P54136)
Sequence of UniProt P54136 (P54136 whole entry, looked up): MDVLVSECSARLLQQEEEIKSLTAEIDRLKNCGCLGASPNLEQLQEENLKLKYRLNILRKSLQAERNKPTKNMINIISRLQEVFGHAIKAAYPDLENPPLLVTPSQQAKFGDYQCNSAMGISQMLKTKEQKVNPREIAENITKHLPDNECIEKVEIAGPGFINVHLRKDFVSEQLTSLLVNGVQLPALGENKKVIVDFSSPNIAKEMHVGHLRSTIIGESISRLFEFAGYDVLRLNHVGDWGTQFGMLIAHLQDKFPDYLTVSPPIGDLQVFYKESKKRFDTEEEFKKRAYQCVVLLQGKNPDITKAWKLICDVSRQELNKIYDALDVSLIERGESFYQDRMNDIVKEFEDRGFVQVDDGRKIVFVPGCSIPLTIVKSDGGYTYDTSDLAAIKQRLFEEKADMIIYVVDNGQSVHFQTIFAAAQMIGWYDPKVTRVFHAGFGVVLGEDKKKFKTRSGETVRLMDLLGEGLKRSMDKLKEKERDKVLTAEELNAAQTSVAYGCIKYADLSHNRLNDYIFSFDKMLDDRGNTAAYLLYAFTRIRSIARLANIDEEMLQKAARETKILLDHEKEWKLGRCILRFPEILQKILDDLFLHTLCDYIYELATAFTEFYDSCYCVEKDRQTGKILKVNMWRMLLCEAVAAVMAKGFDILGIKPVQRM
inactive: [1] -0.004 | silmitasertib 0.056 | [2] -0.009 | entospletinib 0.024
active: vorinostat -0.309
